# From PubChem
# This is a sample that favours compounds with a hit; in the whole collection about 4.1% have one here.
# Casp6 inh: blocks human caspase-6 cleavage activity; P55212; purified caspase-6, Z-VEID-R110 cleavage fluorescence; inhibition, % at 12.5 µM; hit rate 0.53% among 350,000;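 active = mean inhibition across replicates at least about 35%, with every replicate also reaching that limit, limit read from the data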;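 also: 0% = median of neutral control wells and 100% = no fluorescence left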
# NSD2 inh: blocks human histone methyltransferase NSD2; O96028; NSD2 peptide methylation, AlphaScreen, 120 min; hit rate 0.54% among 310,000; inhibition, % at 12.5 µM; in the data active = inhibition above about 50%
# CFTR F508del cor: correctors of CFTR F508del function in bronchial epithelial cells. CFBE cells, YFP halide quenching; stimulated with forskolin plus potentiator P3; % fluorescence drop versus neutral controls. activity (quench increase), % at 7.58 µM. hit rate 0.36% among 350,000. AID 720511;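 active = mean added fluorescence quench of at least 8% versus neutral control, with both replicates also reaching 8%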;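 also: cells transiently co-express mutant CFTR-F508del with the halide-sensitive YFP; corrector assay measuring rescue of mutant channel to the surface after 24 h compound exposure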
# PglD DTNB: PglD (C. jejuni) enzyme inhibition. purified PglD enzyme, DTNB colorimetric CoA detection. inhibition, % at 12.5 µM. hit rate 0.098% among 360,000; in the data active = inhibition above about 16%, passing the limit was not always enough
# ALR inh: human ALR oxidase inhibition via reduced H2O2 | P55789 | purified ALR, DTT oxidation, H2O2 HRP-luminol luminescence | inhibition, % (concentration not given with the values) | hit rate 3.8% among 290,000 | AID 485317;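 active = mean replicate inhibition above about 79%, with every replicate also reaching it, limit read from the data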
# Env fusion inh: inhibitors of HIV Env-mediated cell fusion; inhibition, % at 12.3 µM; hit rate 1.1% among 360,000; HeLa-JRFL Env/CEM21 cell fusion, luciferase;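 active = mean replicate inhibition score of at least 50 and every replicate individually at or above 50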;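 also: 0% = plate neutral controls and 100% = maraviroc near 300 nM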
# Starred values were filed as active, the others as inactive; . = no result shown; [ ] = another dose, or the depositor's remark.
SMILES,Casp6 inh,NSD2 inh,CFTR F508del cor,PglD DTNB,ALR inh,Env fusion inh
Cc1cc(C(=O)NN=Cc2c(C)[nH]c3ccccc23)c(C)o1,2.8,-1.9,5.2,7.0,18.3,.
CC1CCc2c(c3ccccc3n2C(=O)CCl)C1 (configuration not stated),95.7*,-0.7,-3.2,3.4,-11.3,5.1
Cc1ccc(S(=O)(=O)N[C@@H]2CC[C@H](CCNC(=O)c3ccccc3F)O[C@H]2CO)cc1,0.7,.,2.0,-5.6,.,66.3*[16.7 µM]
CCOC(=O)c1c(C)[nH]c(C)c1C(=O)COC(=O)[C@@H](NC(=O)c1ccccc1OCC)C(C)C,.,6.8,.,-87.2,-2.6,102.4*
COC(=O)c1ccc(NC(=O)N2CCOCC2)cc1,.,-1.9,.,2.4,27.9,-19.2
Cc1ccc(-n2nc3c(c2NC(=O)c2ccco2)CS(=O)C3)cc1 (configuration not stated),1.7,-3.1,1.2,-3.1,-13.6,88.3*
CCN(CC)CCn1c(=S)[nH]c2ccc(Br)cc2c1=O,-0.4,5.8,-0.4,.,96.7*,-2.8
CO[C@H]1CN(C)C(=O)c2ccc(NC(=O)C3CCCC3)cc2OC[C@H](C)N(C(C)=O)C[C@H]1C,1.2,.,0.6,-0.3,.,.
CC=Cc1ccc2n(c1=O)C[C@@H]1[C@@H](CO)[C@H](C(=O)NCCOC)[C@H]2N1Cc1nccs1 (mixture of isomers),3.2,.,.,18.7*,.,20.2[16.7 µM]
Clc1ccc2c(NNc3ccccc3Cl)ccnc2c1,.,3.1,.,-5.8,-0.2,-158.7
COc1ccc(CC(=O)N2CCOCC2)cc1,.,-5.9,.,0.4,2.5,.
CCOC(=O)c1c(C)oc2c1c1c(c3ccccc32)OCN(Cc2cccnc2)C1,.,.,.,17.3,.,.
C/C=C/c1ccccc1[C@H]1[C@@H](C#N)N(C(=O)CN2CCOCC2)[C@H]1CO,0.2,.,-0.9,.,.,.
O=C(COc1ccccc1)N1CCN=C1SCc1ccc(F)cc1,0.1,-4.1,-0.9,1.8,98.0*,31.2
NNC(=O)c1cc(-c2cccs2)nc2ccccc12,0.2,-0.9,-2.7,.,-4.7,0.9
COc1ccccc1OCC(=O)NNc1c2ccccc2nc2ccccc12,-4.0,9.2,3.8,.,98.8*,9.1
S=c1[nH]nc(-c2cc3c(s2)-c2ccccc2CC3)o1,.,-31.3,.,.,96.9*,.
Oc1ccc(Cl)cc1-c1cc(-c2ccccc2Cl)[nH]n1,.,0.6,.,-4.0,-6.8,-26.2
O=C1C(=O)N(CCN2CCOCC2)C(c2ccc(Cl)c(Cl)c2)/C1=C(/O)c1ccc2c(c1)OCO2 (configuration not stated),-1.9,3.2,-0.2,2.1,11.8,63.3*
CCC(=O)N1[C@@H]2Cn3c(ccc(-c4ccncc4)c3=O)[C@H]1[C@@H](C(=O)NC1Cc3ccccc3C1)[C@@H]2CO,4.2,.,.,10.9,.,-4.2[16.7 µM]
CC(C)c1ccc(NC2CCCN(C(=O)CCN3Cc4ccccc4C3=O)C2)cc1 (configuration not stated),3.8,7.8,2.5,1.9,98.5*,21.6
Cc1nc(C)c(-c2csc(Nc3ccc(N)cc3)n2)s1,-4.7,13.0,-2.7,0.7,51.4,8.9
COc1cccc(NC(=O)N[C@@H]2CC[C@H](CC(=O)N3CCCCC3)O[C@@H]2CO)c1,13.5,.,-1.5,-1.9,.,4.5[16.7 µM]
CCOC(=O)c1ccc(NC(=O)c2ccco2)cc1,-1.3,-0.9,-2.1,-0.8,0.0,-73.7
O=C(CSc1nc2ccccc2c(=O)[nH]1)N1CCN(S(=O)(=O)c2ccccc2)CC1,-0.8,-1.2,-1.5,-1.6,0.4,.
SMILES,Casp6 inh,NSD2 inh,CFTR F508del cor,PglD DTNB,ALR inh,Env fusion inh
COc1ccc(NC(=O)N(C)C[C@H]2OCCCC[C@@H](C)Oc3ccc(NS(=O)(=O)c4c(C)noc4C)cc3C(=O)N([C@@H](C)CO)C[C@H]2C)cc1,.,.,-0.6,-2.2,.,-15.7[16.7 µM]
CN(C)c1ccc(C(=S)N2CCNCC2)cc1,.,1.1,.,.,99.4*,-8.2
O=C(Nc1ccc2c(c1)[C@H]1C[C@H](CC(=O)N3CCCCC3)O[C@@H](CO)[C@H]1O2)NC1CCCC1,-1.4,.,2.7,-1.3,.,-20.6[16.7 µM]
O=C1[C@H]2[C@@H](c3ccc(F)cc3)N3C(=O)N(c4ccccc4)C(=O)[C@@]3(Cc3ccc(Cl)cc3)[C@H]2C(=O)N1C1CCCCC1,-2.9,.,0.5,-3.5,0.7,100.4*
Oc1ccccc1-c1cc(-c2ccccc2Cl)[nH]n1,3.3,0.1,1.0,.,89.0*,.
CNC(=O)C[C@@H]1CC[C@@H]2[C@H](COc3ccc(NC(=O)C(C)C)cc3C(=O)N2C)O1,.,.,-4.0,-1.8,.,-11.1[16.7 µM]
CNC(=O)C[C@@H]1CC[C@H]2[C@@H](COC[C@@H](O)CN2Cc2ccc(Cl)c(Cl)c2)O1,.,.,1.9,0.1,.,9.6[16.7 µM]
O[Si](CCCN1CCCCC1)(c1ccc(F)cc1)C1CCCCC1 (configuration not stated),-8.2,.,8.8*,-1.2,.,12.9
COC(C/C=C\C(=O)[C@H](C)OCc1ccccc1)OC,2.0,.,-1.0,-0.4,83.2*,-93.8
CC=Cc1ccc2n(c1=O)C[C@@H]1[C@@H](CO)[C@H](C(=O)N[C@@H](C)c3ccccc3)[C@H]2N1Cc1cccnc1 (mixture of isomers),2.3,.,-1.1,5.4,.,.
O=[N+]([O-])c1ccc(N2CCCC2)cc1N1CCCC1,.,53.4*,.,5.0,64.8,-15.3
Cc1cc(N2C(=O)C(O)=C(C(=O)c3cc4ccccc4o3)C2c2ccc(OC(C)C)cc2)no1 (configuration not stated),2.5,-3.4,0.5,-2.2,95.7*,-0.9
CN1CCN(C(=O)C[C@H]2CC[C@@H]3[C@H](COC[C@@H](O)CN3Cc3cccc(F)c3)O2)CC1,-1.1,.,-0.2,-5.0,.,-3.9[16.7 µM]
